The values that follow come from PubChem BioAssay AID504415 (Broad Institute, 2011).

Results with a measured potency or affinity are listed apart. Inconclusive results are not listed. Activity calls are given as the source filed them.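 The calls were made as follows: active = compound lowering the signal whose fitted half-maximal concentration is at most ten times its top tested dose; inconclusive = flat curve with 30 to 70% loss, or poor fit; inactive = the rest.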

A short description of this test: Mcl1-dependent cancer cell viability – HMC-1-8 cells, luminescence, dry powder, selectivity assay for A1 inhibitor project, dose response (AID 504415).

`C/C1=C/C(=O)O[C@@H]2C[C@@H](CC[C@H](C)/C=C\CC1)O[C@@](O)(C1CSC(=O)N1)C2` (stereo partly specified): the call was inactive.
